Sampled rows, rich in hits. Any-hit rate of the full collection: about 0.4%.
GAA inh – qHTS Assay for Inhibitors of Human alpha-Glucosidase as a Potential Chaperone Treatment of Pompe Disease. purified human GAA, 4-MU-alpha-glucoside fluorescence. 0.005% of 200,000 active. Potency, µM (highest dose often 76.9 µM), without a hit: top-dose activity change, negative = inhibition, usual class: inhibitors;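 also: potency is read from the fitted curve at half-maximal effect; plate controls were uninhibited enzyme wells for no effect and no-enzyme background for full effect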
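Human enzyme at 4 nM with 400 uM 4-methylumbelliferyl-alpha-D-pyranoside, citrate/phosphate buffer pH 5.0, 0.005% Tween-20, 20 min at room temperature. Compounds up to 77 uM. 4-MU fluorescence (Ex 365/Em 440) read after NaOH/glycine stop; AC50 from Hill fit.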
GAA glycogen – qHTS Assay for Inhibitors and Activators of Human alpha-Glucosidase Cleavage of Glycogen; Potency, µM (highest dose often 76.4 µM), for inactives: at the highest dose activity change, negative = inhibition, usual class: inhibitors; Lysosomal alpha-glucosidase (Homo sapiens), P10253; recombinant GAA, glycogen substrate, Amplex Red glucose oxidase fluorescence; AID 2100, 2009; 0.38% of 300,000 active;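 also: potency is read from the fitted curve at half-maximal effect; 0% = full enzyme reaction and -100% = no-enzyme basal signal; the screen sought inhibitors and activators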
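Recombinant human alpha-glucosidase (4 nM final) hydrolysed bovine liver glycogen (30 ug) for 40 min at 37 C in pH 5.0 citrate/phosphate with 0.01% Tween-20. Released glucose detected by glucose oxidase/Amplex Red, Ex 573/Em 610 nm. Compounds up to 77 uM; AC50 from Hill fits.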
aGlu spleen mod – qHTS Assay for Inhibitors and Activators of Human alpha-Glucosidase From Spleen Homogenate. 0.006% of 240,000 active. human spleen homogenate, 4-MU-alpha-glucoside fluorescence. Potency, µM (highest dose often 79.9 µM), inactives show at the highest dose activity change, negative = inhibition, usual class: inhibitors;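 also: potency is read from the fitted curve at half-maximal effect; 0% = enzyme with vehicle and -100% = no enzyme basal signal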
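Compounds were titrated against alpha-glucosidase in spleen homogenate at pH 5.0, with 1 mM 4-methylumbelliferyl substrate for 40 min at 37 C. Reactions were quenched with pH 10 NaOH/glycine and fluorescence measured.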
aGal spleen mod – qHTS Assay for Inhibitors and Activators of Human alpha-Galactosidase From Spleen Homogenate; 0.008% of 240,000 active; AID 2107, 2009; Potency, µM (doses to about 80 µM), for the others: top-dose activity change, negative = inhibition, hits mostly inhibitors; Alpha-galactosidase A (Homo sapiens), P06280; human spleen homogenate, 4MU-alpha-Gal fluorescence, 40 min;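 also: potency is read from the fitted curve at half-maximal effect; 0% = enzyme with vehicle and -100% = no enzyme basal signal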
Target sequence (P06280 32-429 limits assumed): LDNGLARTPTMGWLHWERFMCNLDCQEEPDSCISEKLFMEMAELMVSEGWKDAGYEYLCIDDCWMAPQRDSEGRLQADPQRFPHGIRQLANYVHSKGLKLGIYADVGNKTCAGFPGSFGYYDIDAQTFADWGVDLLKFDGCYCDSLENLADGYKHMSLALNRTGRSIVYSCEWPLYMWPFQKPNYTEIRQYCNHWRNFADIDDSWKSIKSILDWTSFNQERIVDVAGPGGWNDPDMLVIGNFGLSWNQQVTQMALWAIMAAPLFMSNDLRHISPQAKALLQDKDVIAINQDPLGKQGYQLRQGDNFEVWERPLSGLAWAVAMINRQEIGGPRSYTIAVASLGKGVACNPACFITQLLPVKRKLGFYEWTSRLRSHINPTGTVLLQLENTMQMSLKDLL
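Inhibition or activation of alpha-galactosidase in human spleen homogenate is scored by 4-MU fluorescence after 40 min at 37C, pH 5.0, with 1 mM substrate. AC50s come from concentration-response fitted to the Hill equation.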
GLA inh pH 4.5 – qHTS Assay for Inhibitors of Human alpha-Galactosidase at pH 4.5; Alpha-galactosidase A (Homo sapiens), P06280; purified enzyme, 4-MU-alpha-Gal fluorescence, pH 4.5; activity change, negative = inhibition, % at 105 µM; 230,000 tested, under 10 active;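 also: 0% = full activity with enzyme and -100% = basal without enzyme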
* hit, by the source's call; ? = inconclusive; / = no result given; [ ] = remark or other dose. Calls follow the shape of the dose curve; as a rule, active = well fitted curve in the direction sought with a large enough effect; inconclusive = small, poorly fitted or top-dose-only effect, or another doubt; inactive = no such curve, though single readings can be large; an effect the other way counts as inactive or inconclusive.

SMILES | GAA inh | GAA glycogen | aGlu spleen mod | aGal spleen mod | GLA inh pH 4.5
CCc1ccc(S(=O)(=O)N2CCN(c3ccc(Cl)c(Cl)c3)CC2)cc1 | / | -11%[76.3 µM] | / | / | /
S=C(NCCNC(=S)Nc1ccccc1)Nc1ccccc1 | / | -4%[76.3 µM] | / | / | /
O=C(NCC(=O)N(Cc1ccccc1)C(C(=O)NC1CCCCC1)c1ccco1)c1ccco1 (stereo not given) | 1% | -1% | -6% | -3% | 5
Cc1ccc(Nc2ccc(C(=O)O)cc2N)cc1 | 0% | 28µM* | 4% | 17% | -4
COc1ccc(NCN2C(=O)C3C4C=CC(C4)C3C2=O)cc1 (stereo not given) | -2% | 28µM* | -4% | 2% | -3
CCCCN(C(=O)CSc1nncn1-c1ccccc1)c1c(N)n(Cc2ccccc2)c(=O)[nH]c1=O | 6% | 2% | -9% | 0% | 5
COc1ccc(NC(=O)CCCN2C(=O)C3C4C=CC(C4)C3C2=O)c(OC)c1 (stereo not given) | -10% | 7% | -3% | -23% | -5
CCCCN1C[C@H](O)[C@@H](O)[C@H](O)[C@H]1CO | 6.3µM* | 2.5µM* | 1.6µM* | 4% | /
O=C(CSc1ncc(C(F)(F)F)cc1Cl)N1CCN(S(=O)(=O)c2ccccc2)CC1 | 35µM* | ? | -30% | 5% | -8
Cc1ccc(-c2cc(C(=O)N3CCN(S(=O)(=O)c4ccc(Br)cc4)CC3)[nH]n2)c(C)c1 | / | -2%[76.3 µM] | / | / | /
CCOc1ccc(Nc2nc(Cc3nnc(SCC(=O)O)o3)cs2)cc1 | 8% | 14µM* | -4% | -1% | -13
Cc1ccc(Nc2nc(-c3c(C)nc4ncccn34)cs2)cc1 | 4% | ? | -5% | -3% | -6
COc1ccc(OC)c(Nc2nc(=O)c3cccnc3s2)c1 | ? | 28µM* | 2% | 1% | 9
COc1ccc(C)cc1NCc1cccc(OC)c1OC | ? | -27% | -7% | -8% | 0
COCCNc1c(-c2ccc(O)cc2)nc2ccc(Cl)cn12 | 1% | 10µM* | -13% | 2% | -1
CC(=O)N1CCN(c2ccc(NCc3ccccc3)cc2)CC1 | -3% | 14µM* | -10% | -2% | -8
Cc1ccsc1/C=N/Nc1nc2ccccc2[nH]1 | -7% | 6.3µM* | 0% | 0% | -1
O=c1[nH][nH]c(C(F)(F)F)c1C=Nc1ccccc1 | 2% | 4% | -4% | -11% | 5
CCOC(=O)C1CCN(c2nc3ccccc3nc2C(C#N)C(=O)NCCc2ccccc2)CC1 (stereo not given) | -5%[15.4 µM] | 14µM* | -10% | -13% | /
CN1c2ccccc2C(C)(C)C12C=Nc1c(cc(N3CCOCC3)c3ccccc13)O2 (stereo not given) | 5% | -22% | 3% | 9% | -15
Oc1ccc(N2CCN(c3ncnc4sc5c(c34)CCC5)CC2)cc1 | 0% | 14µM* | -4% | 17% | 5
COc1cccc(CNn2c(-c3cccc(C)c3)nc3ccccc3c2=O)c1O | -1% | 31µM* | -8% | -9% | -1
COc1ccc(-n2nnnc2SCC(=O)c2ccc(O)c(O)c2)cc1 | -10% | 8.8µM* | -5% | -2% | -4
O=C(N/N=C/c1cccnc1)c1cccs1 | / | 8% | 3% | -4% | 1
CC1(C)CC(=O)C(C(C2=C(O)CC(C)(C)CC2=O)c2ccc(O)c([N+](=O)[O-])c2)=C(O)C1 | 10% | -29% | 11% | 11% | -1
SMILES | GAA inh | GAA glycogen | aGlu spleen mod | aGal spleen mod | GLA inh pH 4.5
CC(=O)N1CCN(c2ccc(NCc3cccs3)cc2)CC1 | -9% | 40µM* | 0% | 6% | 4
Cn1cc(-c2nc3cncnc3n(C3CC3)c2=O)c2ccccc21 | / | / | -7% | 10% | /
Oc1ccccc1N1CCN(c2nc(-c3cccs3)nc3ccccc23)CC1 | / | 40µM* | 6% | 8% | -2
CN1CCc2cccc3c2[C@H]1Cc1ccc(O)c(O)c1-3 | 2%[15.4 µM] | 7.9µM* | 6% | 0% | 8
O=C(CN1CC(=O)Oc2ccccc21)NCc1ccco1 | -7% | 7µM* | -5% | -13% | -3
Cc1ccc2c(c1)N(CCCC(=O)NCc1cccc(F)c1)C(=O)CO2 | / | 45µM* | / | / | /
COCCn1c(NC(=S)NC(=O)C23CC4CC(CC(C4)C2)C3)cc(=O)[nH]c1=O | / | -4% | 6% | 2% | -4
Cc1c(NC(=O)CN2CCN(c3ccc(O)cc3)CC2)c(=O)n(-c2ccccc2)n1C | 2% | 4µM* | 6% | 0% | -19
O=C(OCC(=O)N1CCCCCC1)c1ccc(S(=O)(=O)N2CCOCC2)cc1 | -7% | 7% | -5% | 4% | 4
COc1ccc(S(=O)(=O)Nc2cc(C(C)C)c(O)cc2C)cc1 | -9% | 20µM* | -2% | -1% | -6
CCOc1ccc(Cc2nnc(SCC(=O)c3ccc(OC)cc3)o2)cc1 | -14% | -8% | -5% | 2% | 0
CNC(=O)CSc1cn(CC(=O)N2CCCCCC2)c2ccccc12 | / | 50µM* | / | / | /
COC(=O)CC1=NN(c2ccc(OC)cc2)C(=O)C1 | ? | 28µM* | -4% | -6% | 6
Cc1ccc(-c2cc(C(=O)N3CCN(S(=O)(=O)c4ccc(Br)s4)CC3)[nH]n2)c(C)c1 | / | 8.9µM* | / | / | /
CCCn1c(CNc2ccccc2O)nc2ccccc21 | -9% | 12µM* | -3% | 1% | -10
S=C(NCc1ccco1)N/N=C/c1ccc(Cl)cc1 | -2% | 11% | -12% | -9% | 3
CC(C)(C)/C(O)=C/c1nc2cc(Cl)ccc2oc1=O | / | 3.2µM* | 3% | 5% | -5
COc1cc(OC)c(OC)cc1CNc1cc(C)ccc1OC | -13% | 11µM* | 7% | 11% | 2
COc1ccc(O)c(CNn2c(-c3ccc(Br)cc3)nc3ccccc3c2=O)c1 | 8% | -13% | -4% | 15% | 11
COc1ccc(O)c(-c2c(-c3ccc(Cl)cc3)n[nH]c2C)c1 | -8% | 10µM* | 1% | -5% | -7
c1ccc(-n2c(SCc3ccncc3)nnc2-c2ccco2)cc1 | 0% | -3% | 1% | -1% | -1
O=C(CCNC(=O)c1ccccc1Cl)NC1=NCCS1 | 0% | 0% | -19% | 4% | 4
COc1ccc2c(c1)c(C(=O)N/N=C/c1ccc(O)c(O)c1)c(C)n2C | -9% | 32µM* | -23% | -17% | -6
Cc1ccc2nc(-c3ccc(NC(=S)NC4CC(C)(C)NC(C)(C)C4)cc3)sc2c1 | ? | 5% | -6% | 22% | -2
Cc1ccccc1Nc1c(-c2ccccn2)nc2ccccn12 | -2% | ? | -1% | -1% | -3
COc1ccc(C2=NOC(C(=O)Nc3ccc4c(c3)OCO4)C2)cc1 (stereo not given) | / | -4% | / | / | /
Cc1ccccc1Nc1c(N)c(=O)oc2ccccc12 | 3% | 18µM* | -4% | -2% | -7

Screens (PubChem)
